# Source: PubChem BioAssay (Tox21)
# Records with an inconclusive call do not appear. Entries that show only a call come without a potency. Unmarked numbers belong to inactive results. Calls of active or inactive are those of the source. The call rests on the fitted dose curve; in most records, active means well fitted inhibition curve with a large enough effect in the repeat runs; inconclusive means weak or mixed curves; inactive means no such curve, though single readings can be large or run the other way.
# Biological target: Cytochrome P450 2D6 (Homo sapiens) (UniProt P10635)
# Experiment: Cytochrome P450 Family 2 Subfamily D Member 6 (CYP2D6) small molecule antagonists: luciferase reporter qHTS assay (AID 1671196); further: nearly all actives have a fitted effect of over 50% in size
# Details: P450-Glo CYP2D6 enzyme assay, luciferin luminescence, 1 h; series mostly up to 115 µM
# Outline: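 Inhibition of CYP2D6 was gauged by loss of luminescence, since light produced tracks the luciferin generated from a proluciferin substrate. A 10 min room-temperature preincubation preceded 1 h NADPH-supported turnover.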
# Potency means the concentration at half of the fitted maximal effect.
# Chain of Cytochrome P450 2D6 (Homo sapiens) (P10635 whole entry, looked up): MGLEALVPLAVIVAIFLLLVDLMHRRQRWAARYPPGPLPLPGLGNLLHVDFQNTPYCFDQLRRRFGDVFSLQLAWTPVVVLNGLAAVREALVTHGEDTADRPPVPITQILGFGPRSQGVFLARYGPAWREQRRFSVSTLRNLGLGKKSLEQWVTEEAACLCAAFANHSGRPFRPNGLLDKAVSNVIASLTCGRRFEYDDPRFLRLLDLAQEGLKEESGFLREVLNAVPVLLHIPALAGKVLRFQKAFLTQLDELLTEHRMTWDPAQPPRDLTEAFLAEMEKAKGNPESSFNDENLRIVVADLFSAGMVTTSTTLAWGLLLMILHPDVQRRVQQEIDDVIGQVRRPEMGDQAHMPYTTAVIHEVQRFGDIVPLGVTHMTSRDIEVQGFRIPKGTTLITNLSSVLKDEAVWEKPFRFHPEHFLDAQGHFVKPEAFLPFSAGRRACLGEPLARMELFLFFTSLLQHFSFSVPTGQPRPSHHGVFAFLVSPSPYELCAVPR
Compound,Potency,"activity change, negative = inhibition"
CCCCCCCCCCCCCCC1CO1 (centres undefined),inactive,–
CC(=O)O[C@@H]1C(=O)O[C@@H]2[C@H]1OC(=O)[C@@H]2OC(C)=O,inactive,–
CC(C)(Oc1ccc(Cl)cc1)C(=O)OCCCOC(=O)C(C)(C)Oc1ccc(Cl)cc1,inactive,–
CCCCC(CC)(CO)CO,inactive,–
N#CCc1cccc(C(F)(F)F)c1,inactive,–
CC(C)(C)c1ccc(S)cc1,inactive,–
O=C(O)c1cn(C2CC2)c2cc(Cl)c(F)cc2c1=O,inactive,–
Nc1nc(CC(=O)O)cs1,28.3 µM (active),–
CC[C@@H]1C[C@H](N(Cc2cc(C(F)(F)F)cc(C(F)(F)F)c2)C(C)=O)c2cc(C(F)(F)F)ccc2N1C(=O)OC(C)C,inactive,–
CC(=O)/C=C/C1C(C)=CCCC1(C)C (centres undefined),inactive,–
CC(C)c1cccc(C(C)C)c1NC(=O)NS(=O)(=O)c1cc(C(C)(C)O)co1,inactive,–
C1CCC2OC2C1 (centres undefined),inactive,–
CC(C)CCCC(C)CCO (centres undefined),inactive,–
O=[N+]([O-])c1cccc(Cl)c1Cl,inactive,–
CCCCCCCCN(C)C,inactive,–
O=C(C(=O)c1ccc(Br)cc1)c1ccc(Br)cc1,–,1.74% [at 23.6 µM]
CC(C)CC=O,inactive,–
COc1ccc(OC)c(OC)c1,inactive,–
CC(=O)OCCc1ccccc1,inactive,–
C=CCCCCCC,inactive,–

Compound,Potency,"activity change, negative = inhibition"
COc1ccc(C(C)=O)cc1,inactive,–
O=C(/C=C/c1ccc(O)c(O)c1)O[C@@H]1C[C@](O)(C(=O)O)C[C@@H](O)[C@H]1O,inactive,–
COC(Cc1ccccc1)OC,inactive,–
O=C(Cl)c1c(Cl)cccc1Cl,inactive,–
CCc1nn(C2CCCCC2)c2cc(C3(C#N)CCC(C(=O)O)CC3)ccc12 (centres undefined),inactive,–
CCCCCCCCC(CO)CCCCCC (centres undefined),inactive,–
CC(=O)N(CC(=O)N(C)C)c1ccccc1,inactive,–
Cc1cccc(OCCOc2cccc(C)c2)c1,inactive,–
CC(C)CCCCCCOC(=O)c1ccc(C(=O)OCCCCCCC(C)C)c(C(=O)OCCCCCCC(C)C)c1,inactive,–
C[Si](C)O[Si](C)(C)O[Si](C)(C)O[Si](C)C,inactive,–
Cn1sccc1=O,inactive,–
CCCCCCCCCC(=O)OCC,inactive,–
C=C(C)C(=O)OCCN(C)C,inactive,–
O=C1c2cccc(O)c2C(=O)c2c(O)cc(CO)cc21,inactive,–
Cc1cccc(Oc2ccccc2)c1,34.7 µM (active),–
CCOc1ccc(NC(=O)CC(C)=O)cc1,35.6 µM (active),–
CC1=CCC(C(C)C)C=C1 (centres undefined),71 µM (active),–
CC(CN)CCCN (centres undefined),22.4 µM (active),–
CC(C)(C)c1cc(CCC(=O)OCC(COC(=O)CCc2cc(C(C)(C)C)c(O)c(C(C)(C)C)c2)(COC(=O)CCc2cc(C(C)(C)C)c(O)c(C(C)(C)C)c2)COC(=O)CCc2cc(C(C)(C)C)c(O)c(C(C)(C)C)c2)cc(C(C)(C)C)c1O,inactive,–
